An excerpt weighted towards active compounds, which were near 3.6% of everything screened.
HSP90 refold inh = inhibitors of HSP90 luciferase refolding in rabbit reticulocyte lysate; luciferase refolding luminescence, 3 h; inhibition, % at 5.6 µM; actives 0.91% (n = 290,000); AID 1789;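 active = inhibition above the screen-wide mean plus 3 SD, computed separately per campaign, cut at about 16% in these data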;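 also: 0% = DMSO wells and 100% = 60 µM geldanamycin wells; inhibitors lower the luminescence because luciferase stays unfolded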
KKLEB tox = reduces viability of KKLEB cystic fibrosis airway cells. KKLEB CF airway cells viability, ATPlite luminescence, overnight; hits give low values; cells stimulated with P. aeruginosa culture filtrate. activity change (cytotoxicity), % at 5 µM. actives 0.36% (n = 360,000). AID 602141;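 active = corrected activity change at or below -50% at 5 µM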
Mdm2-MdmX inh = human Mdm2/MdmX binding inhibition; O15151+Q00987; actives 3% (n = 330,000); inhibition, % at 8 µM; AID 485346; SaOS-2 split-luciferase Mdm2/MdmX complementation, luminescence;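 active = inhibition of at least 50% at 8 µM in the primary screen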
CF NFkB inh = cystic fibrosis NF-kB activation inhibition | KKLEB NF-kB-GFP reporter, PAF-induced, GFP fluorescence overnight | inhibition, % at 5 µM | actives 0.86% (n = 360,000);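 active = at least 50% inhibition at 5 µM, scaled per plate between neutral and stimulator controls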;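 also: PAF is a Pseudomonas aeruginosa culture filtrate used as stimulus; plate controls were PAF-stimulated DMSO wells for no effect and unstimulated DMSO wells for full effect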
LGR2 inh = blocks bursicon-induced cAMP signaling via Drosophila LGR2. HEK293 LGR2, CRE-luciferase, bursicon-stimulated, 4 h. inhibition, % at 9.99 µM. actives 0.35% (n = 380,000). AID 720647;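 active = drop in luminescence signal, shown as inhibition above about 50% in the replicate tests, limit read from the data, passing the limit was not always enough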;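 also: agonist challenge used bursicon conditioned medium at about half maximal strength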
Peg3 prom inh = inhibitors of Peg3 promoter; HeLa PEG-Prom luciferase reporter, luminescence, overnight; inhibition, % at 20 µM; actives 1.7% (n = 360,000); AID 588405;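 active = inhibition of at least 50% at 20 µM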
* = called active by the depositor.

Screening CCC(C)C1NC(=O)C(NC(=O)C(CC(C)C)N(C)C(=O)C2CCCN2C(=O)C(C)O)C(C)OC(=O)C(Cc2ccc(OC)cc2)N(C)C(=O)C2CCCN2C(=O)C(CC(C)C)NC(=O)[C@H](C)C(=O)[C@H](C(C)C)OC(=O)CC1O (some centres undefined) returned KKLEB tox -70*, CF NFkB inh 94*, LGR2 inh 101* and Peg3 prom inh 100*.
For COC(=O)[C@@H]1N[C@@H]2c3ccc(C4=CCCC4)c(=O)n3C[C@@H]2[C@H]1CO the results were LGR2 inh -60.
For NC(Cc1ccc(Cl)cc1)c1csc(Nc2ccccn2)n1 (centres undefined) the results were KKLEB tox -15, CF NFkB inh 24, LGR2 inh 34 and Peg3 prom inh 73*.
`CCN1[C@@H]2c3ccc(-c4ccc(OC)cc4)c(=O)n3C[C@H]1[C@H](CO)[C@H]2C(=O)OC` gave LGR2 inh -11.
For COc1ccc(-n2nnnc2C(c2ccccc2OC(F)(F)F)N2CCC3(CC2)C(=O)NCN3c2ccccc2)cc1 (centres undefined) the results were KKLEB tox -3, CF NFkB inh 5, LGR2 inh 18 and Peg3 prom inh 57*.
Screening COc1ccc(C#Cc2ccc([C@@H]3[C@H]4CN(C(=O)Cc5ccncc5)CCCCN4[C@H]3CO)cc2)cc1 returned LGR2 inh 4.
`CCc1ccc(N2C(=O)NC(=O)/C(=C/c3cccn3CCOc3ccc(C(C)CC)cc3)C2=O)cc1` (centres undefined) gave HSP90 refold inh 29*, KKLEB tox -9, Mdm2-MdmX inh -85, CF NFkB inh -21, LGR2 inh -14 and Peg3 prom inh -147.
Screening S=C(NCCc1ccccc1)N1Cc2ccc(Br)cc2-n2nncc2C1 returned KKLEB tox -3, CF NFkB inh -16, LGR2 inh 6 and Peg3 prom inh 51*.
Screening COC(=O)C12OCC34C(CC5C(C)=C(O)C(=O)CC5(C)C3C(O)C1O)OC(=O)C(OC(=O)/C=C(\C)C(C)C)C24 (centres undefined) returned KKLEB tox -52*, CF NFkB inh 96*, LGR2 inh 101* and Peg3 prom inh 103*.
O=C(Cc1cccnc1)N1CCCCN2[C@@H](CO)[C@@H](c3ccc(/C=C/c4ccccc4)cc3)[C@@H]2C1 was read as LGR2 inh -3.
`O=C(Cc1ccncc1)N1CCCCN2[C@H](CO)[C@@H](c3ccc(C#CC4(O)CCCC4)cc3)[C@@H]2C1` gave LGR2 inh -12.
For CCc1ccc(N2C(=O)NC(=O)/C(=C/c3cccn3CCOc3ccc(C)cc3)C2=O)cc1 the results were HSP90 refold inh 4, KKLEB tox 11, Mdm2-MdmX inh 14, CF NFkB inh -27, LGR2 inh 16 and Peg3 prom inh -19.
Screening COc1ccc(-n2nnnc2C(c2ccccc2)N2CCC3(CC2)C(=O)NCN3c2ccccc2)cc1 (centres undefined) returned KKLEB tox -27, CF NFkB inh 13, LGR2 inh 17 and Peg3 prom inh 34.
For C[n+]1c(-c2ccccc2)cc(-c2ccc(O)cc2)cc1-c1ccccc1 the results were HSP90 refold inh 5, KKLEB tox -2, Mdm2-MdmX inh 16, CF NFkB inh 6, LGR2 inh 7 and Peg3 prom inh 2.
`CC1OC(OC2CC(O)C3(CO)C4C(O)CC5(C)C(C6=CC(=O)OC6)CCC5(O)C4CCC3(O)C2)C(O)C(O)C1O` (centres undefined) gave KKLEB tox -51*, CF NFkB inh 91*, LGR2 inh 90* and Peg3 prom inh 110*.
For CCOC(=O)[C@]12Cc3cc(C)ccc3[C@H]1N(C(C)C)C(=O)c1ccccc12 the results were LGR2 inh 69*.
For C[C@@H]1CN([C@H](C)CO)C(=O)c2c(c3ccccc3n2C)-c2ccccc2CO[C@H]1CN(C)C(=O)Oc1ccccc1 the results were LGR2 inh 17.
For O=C1NC(=O)N(c2ccccc2)C(=O)/C1=C/c1ccc(Sc2ccccc2)o1 the results were HSP90 refold inh -1, KKLEB tox -6, CF NFkB inh 11 and Peg3 prom inh 50*.
`CCCCCN1C(=O)c2ccccc2[C@@]2(C(=O)OCC)Cc3cc(OC)ccc3[C@@H]12` gave LGR2 inh 64*.
For N#Cc1cccc(-c2ccc([C@H]3[C@H](CO)N4CCCCN(C(=O)Cc5ccccc5)C[C@@H]34)cc2)c1 the results were LGR2 inh 7.
For COc1ccc(-n2nnnc2C(c2ccccc2OC(F)(F)F)N2CCC(n3c(=O)[nH]c4ccccc43)CC2)cc1 (centres undefined) the results were KKLEB tox 3, CF NFkB inh 18, LGR2 inh 37 and Peg3 prom inh 85*.
Screening COC(=O)[C@H]1[C@H](CO)[C@H]2Cn3c(ccc(/C=C/c4ccccc4)c3=O)[C@@H]1N2CC1CCCC1 returned LGR2 inh 11.
Screening O=C1NC(=O)N(Cc2ccccc2)C(=O)/C1=C/C=C/c1ccco1 returned HSP90 refold inh 2, KKLEB tox 2, Mdm2-MdmX inh 15, CF NFkB inh 87*, LGR2 inh 14 and Peg3 prom inh 13.
C[C@H]1CN([C@@H](C)CO)C(=O)CCCn2nncc2CO[C@@H]1CN(C)C(=O)Oc1ccc2ccccc2c1 was read as LGR2 inh 5.
For O=C(Cc1ccccc1)N1CC2(C1)[C@@H](c1ccccc1)[C@@H](CO)N2Cc1cccc(F)c1 the results were LGR2 inh 4.
O=C(Cc1cccnc1)N1CCCCN2[C@H](CO)[C@@H](c3ccc(C#CC4(O)CCCC4)cc3)[C@@H]2C1 was read as LGR2 inh -2.
Screening Cc1cc(C)cc(N2C(=O)NC(=O)/C(=C\c3cccn3-c3ccccc3)C2=O)c1 returned HSP90 refold inh -2, KKLEB tox 5, Mdm2-MdmX inh 18, CF NFkB inh 28, LGR2 inh 32 and Peg3 prom inh 75*.
Screening COC(=O)[C@H]1[C@H](CO)[C@H]2Cn3c(ccc(-c4ccccc4F)c3=O)[C@@H]1N2CC1CCCC1 returned LGR2 inh -1.
CCn1nc(-c2cccs2)nc2c(=O)n(C)c(=O)nc1-2 was read as KKLEB tox -89*, CF NFkB inh 98* and Peg3 prom inh 118*.
CCCc1nc2ccc(Br)cc2c(=O)n1-c1ccc([N+](=O)[O-])c(C(F)(F)F)c1 was read as HSP90 refold inh 3, KKLEB tox -21, Mdm2-MdmX inh 37, CF NFkB inh 43, LGR2 inh 28 and Peg3 prom inh 55*.

High-throughput results (PubChem)
